# Source: publication PMC7862700, “An all-to-all approach to the identification of sequence-specific readers for epigenetic DNA modifications on cytosine”
# What was measured:
# Assay in all cases: DAPPL (digital affinity profiling via proximity ligation, sequencing); 10 mM Tris-HCl pH 7.5, 50 mM NaCl, 1 mM DTT, 4% glycerol, room temperature, 30 min; GST-TFs on glutathione beads, 16-mer random dsDNA library, 0.1% formaldehyde crosslink after washing; high values mean tight binding
# FLI1 = biological target: T1, FLI1 (Homo sapiens, UniProt Q01543 1-452); conditions: protein: recombinant; tags: N-terminal GST; dsDNA, one strand shown
# T1 sequence: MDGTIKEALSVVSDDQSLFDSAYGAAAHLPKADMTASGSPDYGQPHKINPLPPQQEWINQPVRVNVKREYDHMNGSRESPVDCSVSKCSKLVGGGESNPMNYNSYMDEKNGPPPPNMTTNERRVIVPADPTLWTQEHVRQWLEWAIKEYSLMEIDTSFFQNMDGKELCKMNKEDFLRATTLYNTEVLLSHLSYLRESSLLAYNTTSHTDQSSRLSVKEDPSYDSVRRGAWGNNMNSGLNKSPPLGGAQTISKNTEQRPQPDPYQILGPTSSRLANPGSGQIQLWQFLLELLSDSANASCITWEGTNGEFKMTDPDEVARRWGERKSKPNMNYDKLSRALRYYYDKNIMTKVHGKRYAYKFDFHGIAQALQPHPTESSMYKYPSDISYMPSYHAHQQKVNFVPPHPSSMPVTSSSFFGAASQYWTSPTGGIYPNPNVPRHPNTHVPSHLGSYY
# Method in brief: (§1)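 Beads coated with glutathione captured GST-fused human transcription factors that had been expressed in yeast, and the factors were then given DNA barcodes and pooled with a tag-only sample. The pools were incubated with 200 nmole of a random double-stranded 16-mer DNA library in Tris/NaCl/DTT/glycerol buffer for 30 min at room temperature, washed, crosslinked with 0.1% formaldehyde and proximity-ligated with BsaI/T4 ligase at 37 °C for 1 h. PCR amplification and Illumina NextSeq500 sequencing came last. Binding signal is each hexamer's read frequency for a factor divided by its frequency for the tag-only sample.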
# ELK1 = biological target: T2, ELK1 (Homo sapiens, UniProt P19419 1-428); conditions: protein: recombinant; tags: N-terminal GST; dsDNA, one strand shown
# T2 sequence: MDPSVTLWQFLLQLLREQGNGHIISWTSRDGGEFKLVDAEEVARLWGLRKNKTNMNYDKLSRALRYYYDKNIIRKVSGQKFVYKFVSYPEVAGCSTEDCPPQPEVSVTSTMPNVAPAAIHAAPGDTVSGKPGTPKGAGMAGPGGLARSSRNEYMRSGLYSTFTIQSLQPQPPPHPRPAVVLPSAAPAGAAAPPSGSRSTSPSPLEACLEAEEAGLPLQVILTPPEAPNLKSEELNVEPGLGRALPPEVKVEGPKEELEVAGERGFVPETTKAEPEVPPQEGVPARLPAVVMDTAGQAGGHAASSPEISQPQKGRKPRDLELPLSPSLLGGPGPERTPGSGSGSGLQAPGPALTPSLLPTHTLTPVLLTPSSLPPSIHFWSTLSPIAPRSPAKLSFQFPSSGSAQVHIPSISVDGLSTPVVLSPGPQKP
# Method in brief: as §1
# ERG = biological target: T3, ERG (Homo sapiens, UniProt P11308 1-479); conditions: protein: recombinant; tags: N-terminal GST; dsDNA, one strand shown
# T3 sequence: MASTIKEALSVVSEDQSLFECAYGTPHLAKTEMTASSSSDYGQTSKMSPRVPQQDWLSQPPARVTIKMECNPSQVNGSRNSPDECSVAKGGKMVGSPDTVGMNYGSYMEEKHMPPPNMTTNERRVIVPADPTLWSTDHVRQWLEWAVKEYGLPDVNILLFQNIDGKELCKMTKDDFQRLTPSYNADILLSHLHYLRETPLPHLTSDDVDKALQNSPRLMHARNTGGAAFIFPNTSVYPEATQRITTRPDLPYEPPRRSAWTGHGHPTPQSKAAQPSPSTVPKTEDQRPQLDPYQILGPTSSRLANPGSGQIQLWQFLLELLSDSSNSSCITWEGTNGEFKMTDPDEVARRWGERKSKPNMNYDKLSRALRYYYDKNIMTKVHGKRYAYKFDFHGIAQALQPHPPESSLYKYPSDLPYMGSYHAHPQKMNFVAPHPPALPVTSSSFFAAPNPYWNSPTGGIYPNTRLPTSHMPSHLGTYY
# Method in brief: as §1
# ELF1 = ELF1 (Homo sapiens, UniProt P32519 1-619); conditions: protein: recombinant; tags: N-terminal GST; dsDNA, one strand shown
# Method in brief: as §1
# EHF = biological target: T4, EHF (Homo sapiens, UniProt Q9NZC4 1-300); conditions: protein: recombinant; tags: N-terminal GST; dsDNA, one strand shown
# T4 sequence: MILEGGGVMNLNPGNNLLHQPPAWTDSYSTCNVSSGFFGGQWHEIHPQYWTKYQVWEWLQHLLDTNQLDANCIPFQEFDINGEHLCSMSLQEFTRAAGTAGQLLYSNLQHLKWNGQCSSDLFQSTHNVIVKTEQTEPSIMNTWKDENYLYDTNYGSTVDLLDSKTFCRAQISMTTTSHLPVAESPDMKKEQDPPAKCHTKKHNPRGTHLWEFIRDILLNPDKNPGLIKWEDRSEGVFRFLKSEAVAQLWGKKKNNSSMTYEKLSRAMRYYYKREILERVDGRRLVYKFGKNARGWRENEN
# Method in brief: as §1
# SPI1 = SPI1 (Homo sapiens, UniProt P17947 1-270); conditions: protein: recombinant; tags: N-terminal GST; dsDNA, one strand shown
# Method in brief: as §1
# SPIB = SPIB (Homo sapiens, UniProt Q01892 1-262); conditions: protein: recombinant; tags: N-terminal GST; dsDNA, one strand shown
# Method in brief: as §1
# ELK3 = biological target: T5, ELK3 (Homo sapiens, UniProt P41970 1-407); conditions: protein: recombinant; tags: N-terminal GST; dsDNA, one strand shown
# T5 sequence: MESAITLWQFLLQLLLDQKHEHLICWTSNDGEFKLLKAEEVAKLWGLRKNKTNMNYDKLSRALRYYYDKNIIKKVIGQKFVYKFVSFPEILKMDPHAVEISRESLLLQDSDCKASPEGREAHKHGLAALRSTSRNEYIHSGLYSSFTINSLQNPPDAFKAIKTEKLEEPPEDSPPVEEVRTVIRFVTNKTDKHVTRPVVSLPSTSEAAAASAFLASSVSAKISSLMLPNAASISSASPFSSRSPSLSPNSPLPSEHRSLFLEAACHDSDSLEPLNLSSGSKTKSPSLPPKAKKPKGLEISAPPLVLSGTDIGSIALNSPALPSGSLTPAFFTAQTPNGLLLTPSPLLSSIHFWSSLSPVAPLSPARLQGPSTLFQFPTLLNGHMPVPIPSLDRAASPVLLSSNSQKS
# Method in brief: as §1
# ETV5 = ETV5 (Homo sapiens, UniProt P41161 1-510); conditions: protein: recombinant; tags: N-terminal GST; dsDNA, one strand shown
# Method in brief: as §1
# HSF1 = HSF1 (Homo sapiens, UniProt Q00613 1-529); conditions: protein: recombinant; tags: N-terminal GST; chain copies: 3; dsDNA, one strand shown
# Method in brief: as §1
# SPIC = biological target: T6, SPIC (Homo sapiens, UniProt Q8N5J4 1-248); conditions: protein: recombinant; tags: N-terminal GST; dsDNA, one strand shown
# T6 sequence: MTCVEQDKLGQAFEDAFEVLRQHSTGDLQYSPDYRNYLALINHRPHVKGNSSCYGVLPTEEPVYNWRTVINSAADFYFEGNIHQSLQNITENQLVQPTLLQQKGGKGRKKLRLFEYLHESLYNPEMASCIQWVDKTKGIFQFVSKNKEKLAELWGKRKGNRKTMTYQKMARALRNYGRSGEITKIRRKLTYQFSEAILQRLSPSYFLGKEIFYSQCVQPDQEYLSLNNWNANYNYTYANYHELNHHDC
# Method in brief: as §1
# ELK4 = biological target: T7, ELK4 (Homo sapiens, UniProt P28324-2 1-405); conditions: protein: recombinant; tags: N-terminal GST; dsDNA, one strand shown
# T7 sequence: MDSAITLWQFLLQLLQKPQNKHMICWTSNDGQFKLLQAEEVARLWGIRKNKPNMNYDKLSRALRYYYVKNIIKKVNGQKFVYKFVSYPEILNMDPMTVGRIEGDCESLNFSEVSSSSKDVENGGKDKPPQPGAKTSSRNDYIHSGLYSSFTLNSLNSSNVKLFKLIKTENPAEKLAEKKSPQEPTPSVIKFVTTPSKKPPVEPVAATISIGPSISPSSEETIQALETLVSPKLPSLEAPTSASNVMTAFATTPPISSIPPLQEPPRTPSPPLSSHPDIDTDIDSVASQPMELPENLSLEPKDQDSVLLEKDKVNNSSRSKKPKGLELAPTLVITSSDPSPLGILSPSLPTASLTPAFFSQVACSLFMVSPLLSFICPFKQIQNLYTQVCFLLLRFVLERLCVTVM
# Method in brief: as §1
# ETV2 = biological target: T8, ETV2 (Homo sapiens, UniProt O00321 1-342); conditions: protein: recombinant; tags: N-terminal GST; dsDNA, one strand shown
# T8 sequence: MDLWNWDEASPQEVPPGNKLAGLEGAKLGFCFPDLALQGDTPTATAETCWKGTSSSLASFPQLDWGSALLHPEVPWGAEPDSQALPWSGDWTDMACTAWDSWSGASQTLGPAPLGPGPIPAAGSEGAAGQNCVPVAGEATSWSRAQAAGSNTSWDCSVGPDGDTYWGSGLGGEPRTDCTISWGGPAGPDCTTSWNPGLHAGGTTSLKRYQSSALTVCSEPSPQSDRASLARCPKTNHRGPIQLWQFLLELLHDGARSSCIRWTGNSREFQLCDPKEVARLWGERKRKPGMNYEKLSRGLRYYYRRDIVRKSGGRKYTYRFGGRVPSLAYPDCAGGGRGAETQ
# Method in brief: as §1
# CRX = CRX (Homo sapiens, UniProt O43186 1-299); conditions: protein: recombinant; tags: N-terminal GST; dsDNA, one strand shown
# Method in brief: as §1
# ETV1 = ETV1 (Homo sapiens, UniProt P50549 1-477); conditions: protein: recombinant; tags: N-terminal GST; dsDNA, one strand shown
# Method in brief: as §1
# Chain of SPIB (Q01892 whole entry): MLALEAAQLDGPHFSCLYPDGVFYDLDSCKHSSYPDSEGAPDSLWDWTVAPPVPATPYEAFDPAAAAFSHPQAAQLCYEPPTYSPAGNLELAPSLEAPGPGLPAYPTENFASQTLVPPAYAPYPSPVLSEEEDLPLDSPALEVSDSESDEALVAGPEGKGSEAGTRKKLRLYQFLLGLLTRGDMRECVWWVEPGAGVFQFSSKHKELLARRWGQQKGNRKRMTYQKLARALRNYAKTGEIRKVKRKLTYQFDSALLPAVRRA
# Chain of HSF1 (Q00613 whole entry): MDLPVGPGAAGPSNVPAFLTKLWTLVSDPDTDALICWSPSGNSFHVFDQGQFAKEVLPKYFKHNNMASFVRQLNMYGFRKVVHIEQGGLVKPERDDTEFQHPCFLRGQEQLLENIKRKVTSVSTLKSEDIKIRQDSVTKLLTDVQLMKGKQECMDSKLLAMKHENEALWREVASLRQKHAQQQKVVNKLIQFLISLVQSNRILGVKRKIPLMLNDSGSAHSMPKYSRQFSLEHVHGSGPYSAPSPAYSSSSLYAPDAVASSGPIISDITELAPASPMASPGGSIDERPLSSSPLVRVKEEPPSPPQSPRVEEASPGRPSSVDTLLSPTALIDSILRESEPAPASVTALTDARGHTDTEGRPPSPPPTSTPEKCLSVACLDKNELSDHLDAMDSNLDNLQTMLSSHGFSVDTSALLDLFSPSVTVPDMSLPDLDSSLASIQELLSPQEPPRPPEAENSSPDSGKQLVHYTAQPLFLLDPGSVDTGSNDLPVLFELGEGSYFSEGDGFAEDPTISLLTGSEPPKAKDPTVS
# Chain of ELF1 (P32519 whole entry): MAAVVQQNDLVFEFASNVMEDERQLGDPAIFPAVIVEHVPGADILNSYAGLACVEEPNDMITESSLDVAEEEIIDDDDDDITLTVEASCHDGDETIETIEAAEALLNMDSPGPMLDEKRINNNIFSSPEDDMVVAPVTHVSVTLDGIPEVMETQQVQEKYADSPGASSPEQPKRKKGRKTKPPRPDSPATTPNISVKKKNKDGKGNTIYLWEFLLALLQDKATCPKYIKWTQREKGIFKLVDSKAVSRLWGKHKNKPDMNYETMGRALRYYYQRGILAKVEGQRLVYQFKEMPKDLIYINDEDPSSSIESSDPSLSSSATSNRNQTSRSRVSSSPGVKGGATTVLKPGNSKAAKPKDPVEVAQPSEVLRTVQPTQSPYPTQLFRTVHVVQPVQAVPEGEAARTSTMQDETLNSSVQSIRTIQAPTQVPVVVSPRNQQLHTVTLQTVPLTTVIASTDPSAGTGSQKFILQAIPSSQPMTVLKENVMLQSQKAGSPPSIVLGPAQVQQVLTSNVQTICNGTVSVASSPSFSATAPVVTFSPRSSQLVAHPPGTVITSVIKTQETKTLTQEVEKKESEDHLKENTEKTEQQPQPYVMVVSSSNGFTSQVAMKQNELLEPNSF
# Chain of CRX (O43186 whole entry): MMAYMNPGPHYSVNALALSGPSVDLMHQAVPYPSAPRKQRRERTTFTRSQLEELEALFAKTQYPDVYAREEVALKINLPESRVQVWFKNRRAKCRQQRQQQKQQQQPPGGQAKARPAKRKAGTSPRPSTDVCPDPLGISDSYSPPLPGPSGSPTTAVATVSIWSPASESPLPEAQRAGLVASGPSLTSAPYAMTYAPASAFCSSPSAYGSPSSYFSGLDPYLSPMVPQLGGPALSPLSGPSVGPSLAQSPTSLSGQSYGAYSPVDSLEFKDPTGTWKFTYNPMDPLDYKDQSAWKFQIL
# Chain of ETV1 (P50549 whole entry): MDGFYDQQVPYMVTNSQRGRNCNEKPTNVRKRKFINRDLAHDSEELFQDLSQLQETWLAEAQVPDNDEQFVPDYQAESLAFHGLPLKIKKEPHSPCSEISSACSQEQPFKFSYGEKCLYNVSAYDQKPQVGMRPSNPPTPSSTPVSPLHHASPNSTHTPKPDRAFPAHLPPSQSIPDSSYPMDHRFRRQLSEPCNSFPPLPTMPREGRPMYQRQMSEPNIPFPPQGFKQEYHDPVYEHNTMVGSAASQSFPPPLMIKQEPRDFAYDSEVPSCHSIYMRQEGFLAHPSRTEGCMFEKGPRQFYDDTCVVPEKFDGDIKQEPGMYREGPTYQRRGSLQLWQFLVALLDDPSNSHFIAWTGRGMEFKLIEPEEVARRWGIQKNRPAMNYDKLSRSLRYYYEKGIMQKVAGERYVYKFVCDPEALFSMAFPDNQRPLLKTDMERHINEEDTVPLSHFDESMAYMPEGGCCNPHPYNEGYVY
# Chain of ETV5 (P41161 whole entry): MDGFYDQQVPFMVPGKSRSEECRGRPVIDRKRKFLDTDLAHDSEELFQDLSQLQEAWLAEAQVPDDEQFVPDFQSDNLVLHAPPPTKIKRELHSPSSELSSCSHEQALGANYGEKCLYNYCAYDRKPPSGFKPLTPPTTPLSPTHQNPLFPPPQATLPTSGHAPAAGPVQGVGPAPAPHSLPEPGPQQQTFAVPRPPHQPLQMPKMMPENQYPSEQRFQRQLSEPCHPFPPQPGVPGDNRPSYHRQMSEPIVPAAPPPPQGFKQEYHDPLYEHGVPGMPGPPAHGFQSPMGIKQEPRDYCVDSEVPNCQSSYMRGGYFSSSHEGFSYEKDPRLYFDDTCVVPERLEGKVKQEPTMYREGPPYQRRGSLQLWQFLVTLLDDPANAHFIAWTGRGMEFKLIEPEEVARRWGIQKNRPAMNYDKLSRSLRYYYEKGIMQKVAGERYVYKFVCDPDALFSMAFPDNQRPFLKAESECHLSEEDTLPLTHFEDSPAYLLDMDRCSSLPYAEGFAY
sequence,measurement,setting,value
GAATTA,binding signal,FLI1,"1.09 fold enrichment (6-mer frequency, TF over GST control)"
same,binding signal,ELK1,"1.05 fold enrichment (6-mer frequency, TF over GST control)"
same,binding signal,ERG,"1.01 fold enrichment (6-mer frequency, TF over GST control)"
same,binding signal,ELF1,"1.04 fold enrichment (6-mer frequency, TF over GST control)"
same,binding signal,EHF,"1.12 fold enrichment (6-mer frequency, TF over GST control)"
same,binding signal,SPI1,"1.07 fold enrichment (6-mer frequency, TF over GST control)"
same,binding signal,SPIB,"1.02 fold enrichment (6-mer frequency, TF over GST control)"
same,binding signal,ELK3,"1.12 fold enrichment (6-mer frequency, TF over GST control)"
same,binding signal,ETV5,"1.01 fold enrichment (6-mer frequency, TF over GST control)"
same,binding signal,HSF1,"1.72 fold enrichment (6-mer frequency, TF over GST control)"
same,binding signal,SPIC,"1.12 fold enrichment (6-mer frequency, TF over GST control)"
same,binding signal,ELK4,"1.09 fold enrichment (6-mer frequency, TF over GST control)"
same,binding signal,ETV2,"1.02 fold enrichment (6-mer frequency, TF over GST control)"
same,binding signal,CRX,"2.39 fold enrichment (6-mer frequency, TF over GST control)"
same,binding signal,ETV1,"1.08 fold enrichment (6-mer frequency, TF over GST control)"
